Assay outcomes from PubChem BioAssay.
GASC-1 inh: human JMJD2C demethylase inhibition; Q9H3R0; inhibition, % at 2.35 µM; GST-JMJD2C(1-420) H3K9me3 demethylation, DELFIA europium; actives 0.069% (n = 330,000);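 active means more than half of a compound's replicate wells show inhibition beyond 50%, single wells judged on their own value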;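 further: signal counts dimethyl H3K9 product captured on neutravidin plate; 0% = median of DMSO wells and 100% = 0.3 times that DMSO median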
PP1 counter: counter-screen for PP5 inhibitors: inhibitors of human PP1-alpha; actives 0.9% (n = 320,000); AID 2235; P62136; inhibition, % at 6.7 µM; purified PP1alpha, OMFP fluorescence;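 active means inhibition above the mean inhibition of all tested compounds plus 3 SD, computed separately for each screening campaign, cut at about 15% in these data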
proKLK7 act: proKLK7 (human) activation, primary screen; P49862; purified proKLK7, EDANS-DABCYL substrate fluorescence; 100% is mature enzyme control, 0% vehicle; activation, % at 7 µM; actives 0.9% (n = 370,000); AID 652039;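 active means activation above the mean of all tested compounds plus 3 SD, computed per campaign excluding outliers beyond control limits, cut at about 13% in these data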
PP5 inh: PP5 (human) phosphatase inhibition; purified PP5c, OMFP substrate fluorescence; inhibition, % at 6.7 µM; actives 0.18% (n = 320,000);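 active means inhibition above the campaign's mean inhibition across all tested compounds plus 3 SD, cut at about 9.5% in these data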;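 further: 0% = DMSO only and 100% = 100 µM cantharidin control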
Target sequence (P53041 whole entry, looked up): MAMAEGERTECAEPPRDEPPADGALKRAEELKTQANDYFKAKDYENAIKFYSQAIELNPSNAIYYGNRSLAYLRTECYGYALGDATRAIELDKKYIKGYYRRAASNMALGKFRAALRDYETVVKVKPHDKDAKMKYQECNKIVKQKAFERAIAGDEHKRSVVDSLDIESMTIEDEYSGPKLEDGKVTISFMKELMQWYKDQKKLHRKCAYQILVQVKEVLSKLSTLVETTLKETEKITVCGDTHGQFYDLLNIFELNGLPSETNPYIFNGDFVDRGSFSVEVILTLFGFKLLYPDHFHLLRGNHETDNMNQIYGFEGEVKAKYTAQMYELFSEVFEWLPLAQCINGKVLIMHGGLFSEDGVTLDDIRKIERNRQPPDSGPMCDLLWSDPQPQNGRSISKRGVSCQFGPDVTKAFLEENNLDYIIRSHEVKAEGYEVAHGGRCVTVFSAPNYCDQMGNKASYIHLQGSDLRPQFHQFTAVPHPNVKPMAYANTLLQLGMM
PG9 binder: small molecules binding HIV-1 gp120 antibody PG9. TR-FRET gp120-PG9 antibody binding. inhibition, % at 6.7 µM. actives 0.43% (n = 360,000); in the data active means inhibition above about 8.5%
NR1D1 modulator: Rev-erb alpha (human) modulation; activity, % at 10 µM; P20393; actives 0.79% (n = 370,000); AID 1259318; Rev-erbα–FITC-DNA binding, fluorescence polarization, 90 min;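 active means activity above about 14%, limit read from the data; passing the limit was not always enough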;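 further: 0% = DMSO wells with 35 nM protein and 100% = DMSO wells with 750 nM protein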
NR1D1 mod conf: confirmation of modulators of human Rev-erb alpha DNA binding; shares compounds with NR1D1 modulator; actives 61% (n = 3,000); activation, % at 25 µM; Rev-erb alpha FITC-DNA binding, fluorescence polarization, 90 min;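 active means activation at or above a set limit, or at least 3 SD above the negative control mean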;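 further: 0% = 35 nM protein with DMSO and 100% = 750 nM protein high control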
RORg counter: counter-screen for Rev-erb alpha modulators: RORgamma DNA binding; purified RORgamma protein-FITC-DNA binding, fluorescence polarization; shares compounds with NR1D1 modulator; IC50, µM; actives 8% (n = 910);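 active means Compounds whose fitted half-maximal concentration for disrupting protein-DNA binding is below 10 micromolar; the record names Rev-erb in its text, so the target is in doubt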
* = called active by the depositor; i = inactive; . = not tested or not shown. Only some compounds are listed: those with a hit (about 2.8% of all), similar ones and a draw of the others.

SMILES	GASC-1 inh	PP1 counter	proKLK7 act	PP5 inh	PG9 binder	NR1D1 modulator	NR1D1 mod conf	others
Cc1cc(-c2cccc([N+](=O)[O-])c2)nc2ccc3ccccc3c12	-10	-1	0	1	-1	38*	42*	RORg counter=i
S=c1[nH]ncn2c1cc1oc3ccccc3c12	-8	4	1	-2	8	34*	20*
COc1ccc2c(-c3ccccc3)cc(SCC(=O)N(C)C)nc2c1	5	2	-2	3	-2	1	.
Cc1ccc(-c2c(C#N)c(N)n(-c3ccc(Cl)cc3)c(=O)c2C#N)cc1	.	.	5	.	2	38*	29*	RORg counter=>40
COc1cc(C=Cc2nnc3c4ccccc4cnn23)cc(OC)c1OC	.	.	5	.	-4	50*	36*	RORg counter=>40
Cc1cccn2c(=O)c3cc(C#N)c(=NC(=O)c4ccco4)n(Cc4ccco4)c3nc12	8	-2	9	2	1	-36	.
Cc1ccc(NC(=O)CSc2nc(O)cc(=O)n2C)cc1	18	6	-1	2	0	-1	.
O=C(/C=C/c1ccco1)NC(=S)Nc1cc(-c2nc3ccccc3s2)ccc1Cl	-9	2	-1	1	-12	-1	.
Cc1[nH]nc2nc(SCC(=O)NC3CCCCC3)n(-c3ccc(Br)cc3)c(=N)c12	26	-4	0	2	4	64*	65*	RORg counter=i
COc1cccc(-n2nnc3c(=O)n(CC(=O)Nc4ccccc4C)cnc32)c1	-4	4	0	2	1	23*	5
CCOc1ccc(CCNC(=O)Cn2ncn3nc(-c4ccc(OC)cc4)cc3c2=O)cc1OCC	3	1	1	1	2	23*	-2
CC1=CC2C3C(=O)N(c4ccccc4)C(=O)C3C1C(=O)C2(O)C(C)C (centres undefined)	.	.	0	.	-2	-4	.
Cc1cc(C)n2nc(-c3ccc(Cl)cc3)cc2n1	3	3	1	3	-1	65*	52*	RORg counter=>40
Cc1nc2ccc(S(=O)(=O)NCC(=O)NCc3cccs3)cc2s1	.	.	0	.	.	0	.
CCOC(=O)c1sc(NC(=O)c2ccc(S(=O)(=O)N(C)C)cc2)nc1C	-6	0	0	3	-2	36*	38*	RORg counter=>40
COc1cccc(C(=O)N/N=c2/oc3ccccc3cc2C(N)=O)c1	36	-2	-1	-2	-4	14*	0
COC(=O)C1=C(C)N(Cc2ccc(Br)cc2)C(=S)NC1c1cccc(F)c1 (centres undefined)	.	.	0	.	0	5	.
CCCC(=O)NC(c1ccccc1OC)c1ccc2cccnc2c1O (centres undefined)	-12	-3	.	-1	.	.	.
O=C(Cc1cccs1)NC1CCCCN(Cc2ccc(Cl)cc2)C1=O (centres undefined)	.	.	1	.	.	9	.
CC1CCN(Cc2c(C(=O)N/N=C/c3ccc(C(F)(F)F)cc3)nnn2-c2nonc2N)CC1	13	0	0	2	-3	0	.
O=C1c2cccc3c(O)ccc(c23)C(=O)N1Cc1ccco1	-10	.	1	.	-3	36*	37*	RORg counter=>40
NNC(=O)c1cc(-c2ccc(O)cc2)nc2ccc(Br)cc12	1	-1	0	1	-1	-1	.
COC(=O)c1sc(N2C(=O)C(O)=C(C(=O)c3ccc(C)o3)C2c2ccc(OC)c(OC)c2)nc1C (centres undefined)	-2	.	0	.	0	2	.
Cc1ccc2nc(N3CCN(S(=O)(=O)c4ccc(C)c(Cl)c4)CC3)c(C#N)cc2c1	-5	-5	0	1	0	189*	145*	RORg counter=i
CC(C)NC(=O)N[C@H]1C[C@@H]2O[C@@H](CO)CC[C@@H]2O[C@@H]1CCc1ccc(-c2ccccc2F)cc1	.	.	0	.	.	-4	.
SMILES	GASC-1 inh	PP1 counter	proKLK7 act	PP5 inh	PG9 binder	NR1D1 modulator	NR1D1 mod conf	others
CC(=O)Nc1nnc(-c2ccc3c(c2)CCCC3)o1	-16	-1	0	0	-1	1	.
CCC(=O)c1ccc(OCC(=O)Nc2ccccc2C(=O)NC2CC2)cc1	2	-5	0	-1	-2	22*	96*	RORg counter=i
O=[N+]([O-])c1ccc(-c2nc(Nc3cccc(O)c3)c3ccccc3n2)cc1	0	4	0	5	0	28*	3
CCCN1CCCCC(NC(C)=O)C1=O (centres undefined)	.	.	0	.	-2	-1	.
Cc1cccc(N2C(=O)CC(Sc3nc(-c4ccccc4)c4cc(Cl)ccc4n3)C2=O)c1 (centres undefined)	-19	1	0	4	3	20*	-14
COc1cccc(C2NC(=O)c3sc(=S)n(-c4ccccc4)c3N2)c1 (centres undefined)	-2	-4	0	-1	1	2	.
COc1ccc(NC(=O)CCCn2cc([N+](=O)[O-])cn2)cc1	7	0	0	0	2	26*	0
Cc1nn(-c2ccc(F)cc2)c(Cl)c1/C=N/NC(=O)c1cccs1	2	1	0	-1	1	-6	.
Cn1cnnc1Sc1ccc(/C=C(\CCC(=O)O)c2nc3ccccc3s2)cc1[N+](=O)[O-]	4	-6	0	0	-2	2	.
C=CCN1C(=O)c2cccc3c(N4CCCCC4)ccc(c23)C1=O	0	-4	1	2	1	19*	24*
COc1ccc(NC(=O)N(C)C[C@@H]2OCCCC[C@@H](C)Oc3ccc(NS(C)(=O)=O)cc3C(=O)N([C@H](C)CO)C[C@@H]2C)cc1	.	.	1	.	3	-2	.
CCOc1nc(-c2ccccc2)ccc1-c1noc(-c2cccs2)n1	4	-4	0	2	1	40*	14
CCc1ccc(-c2nc(NC(=O)c3ccc(OCC(=O)Nc4ccc(F)cc4)c(OC)c3)sc2C)cc1	-5	-3	0	-2	-1	113*	66*	RORg counter=>40
COc1cccc(N(C)C(=O)[C@@H](C)[C@@H](O)c2ccc(Cl)cc2)c1	.	.	0	.	.	2	.
O=C(NN=Cc1cccc(OCc2ccccc2)c1)c1cc(-c2ccc(Cl)cc2)n[nH]1	.	.	2	.	.	4	.
CC[C@H](CCCc1ccc(OC)cc1)CCC(=O)N(c1ccccc1)c1ccccc1	.	.	0	.	.	-3	.
COc1ccc(C(=O)C(=O)N2CCN(C(=O)c3ccccc3C(F)(F)F)CC2)cc1OC	.	.	0	.	0	-7	.
Cc1cc(-c2ccc(NC(=O)[C@@H]3CCCC[C@@H]3C(=O)O)c(C)c2)ccc1NC(=O)[C@@H]1CCCC[C@@H]1C(=O)O	12	-2	0	0	-3	1	.
C=CCN1C(=O)[C@H](CC(=O)NCCc2ccccc2OC)[C@@]2(C(=O)OCC)CCCC=C12	.	.	0	.	.	-3	.
CN(C)c1ccc(/C=C/c2ccc3ccccc3[n+]2C)cc1	-16	7	0	8	-58	-9	.
O=C(CSc1nnc2ccc(-c3ccccn3)nn12)Nc1cccc(F)c1	.	.	0	.	1	22*	16*
Cc1ccc(CNC(=O)c2cc3c(=O)n(C)c4ccccc4c3n2C)cc1	0	-4	1	3	-4	63*	43*	RORg counter=>40
